Tau ThT inhib – qHTS for Inhibitors of Tau Fibril Formation, Thioflavin T Binding. 270,000 compounds, 2.1% hits. AID 1460, 2008. Microtubule-associated protein tau (Homo sapiens), P10636. Potency, µM (titrated, usually from 57.4 µM), inactives show at the highest dose activity, negative = inhibition, actives largely listed as inhibitors. recombinant tau K18 P301L, heparin-induced fibrillization, ThT fluorescence; active = well fitted curve in the direction sought with a large enough effect; inconclusive = small, poorly fitted or top-dose-only effect, or another doubt; inactive = no such curve, though single readings can be large; an effect the other way counts as inactive or inconclusive; also: nearly all actives have a fitted effect of over 55% in size
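Aggregation was driven by heparin (20 uM final) acting on recombinant tau […] bearing P301L in 100 mM sodium acetate pH 7; fibrils were detected with Thioflavin T.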
ALDH1A1 block – qHTS Assay for Inhibitors of Aldehyde Dehydrogenase 1 (ALDH1A1); AID 1030, 2008; 220,000 compounds, 7.3% hits; Potency, µM (top dose mostly 75.3 µM), inactives show at the top dose activity, negative = inhibition, actives largely listed as inhibitors; Purified ALDH1A1, NADH fluorescence, propionaldehyde substrate; Aldehyde dehydrogenase 1A1 (Homo sapiens), P00352;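 also: plate controls were no enzyme wells and a reference inhibitor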
Tau fluor counter – Counterscreen qHTS for Inhibitors of Tau Fibril Formation, Fluorescence Polarization | tau K18 P301L Alexa594 fluorescence, heparin fibrillization | Potency, µM (titrated, usually from 57.7 µM), for inactives: at the highest dose activity change, negative = decrease | 280,000 compounds, 0.93% hits | AID 1463, 2008; active = well fitted curve in the direction sought with a large enough effect; inconclusive = small, poorly fitted or top-dose-only effect, or another doubt; inactive = no such curve, though single readings can be large; an effect the other way counts as inactive or inconclusive; also: nearly all actives have a fitted effect of over 55% in size
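Human tau K18 P301L (15 uM unlabeled, 0.24 uM Alexa 594-labeled) in 100 mM sodium acetate pH 7 with 20 uM heparin, 6 hr at 37 C. ThT 30 uM added, 1 hr ambient; Alexa 594 FP and total fluorescence read at 555/632 nm.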
Tau FP inhib – qHTS for Inhibitors of Tau Fibril Formation, Fluorescence Polarization; 280,000 compounds, 0.39% hits; K18 P301L tau heparin fibrillization, Alexa594 FP, 6 h; Microtubule-associated protein tau (Homo sapiens), P10636; Potency, µM (top dose mostly 57.7 µM), inactives show top-dose activity, negative = inhibition, usual class: inhibitors; active = well fitted curve in the direction sought with a large enough effect; inconclusive = small, poorly fitted or top-dose-only effect, or another doubt; inactive = no such curve, though single readings can be large; an effect the other way counts as inactive or inconclusive; also: nearly all actives have a fitted effect of over 55% in size
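Heparin (20 uM) drove fibril formation of recombinant tau K18 P301L, 15 uM unlabeled with 0.24 uM Alexa 594 label, for 6 hr at 37 C in 100 mM sodium acetate pH 7. Fluorescence polarization (555/632 nm) read 1 hr after 30 uM ThT.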
KDM4E inh – qHTS Assay for Inhibitors of Human Jumonji Domain Containing 2E (JMJD2E); Potency, µM (titrated, usually from 57.1 µM), for inactives: top-dose activity change, negative = inhibition, actives largely listed as inhibitors; JMJD2E catalytic domain, FDH-coupled NADH fluorescence (FDH is formaldehyde dehydrogenase); 230,000 compounds, 1.6% hits; Lysine-specific demethylase 4E (Homo sapiens), B2RXH2;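 also: 0% = wells with enzyme and -100% = buffer wells without enzyme; nearly all actives have a fitted effect of over 50% in size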
Target sequence (B2RXH2 1-337 limits assumed): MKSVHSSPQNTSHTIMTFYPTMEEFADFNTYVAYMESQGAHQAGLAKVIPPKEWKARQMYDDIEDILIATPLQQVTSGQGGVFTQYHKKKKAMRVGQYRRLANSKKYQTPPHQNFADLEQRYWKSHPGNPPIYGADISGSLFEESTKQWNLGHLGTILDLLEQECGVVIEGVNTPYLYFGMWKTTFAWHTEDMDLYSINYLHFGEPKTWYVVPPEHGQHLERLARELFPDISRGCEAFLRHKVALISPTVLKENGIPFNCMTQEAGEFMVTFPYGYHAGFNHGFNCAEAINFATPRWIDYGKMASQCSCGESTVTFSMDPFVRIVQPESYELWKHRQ
HPGD inh – qHTS Assay for Inhibitors of HPGD (15-Hydroxyprostaglandin Dehydrogenase) | 15-hydroxyprostaglandin dehydrogenase [NAD(+)] (Homo sapiens), P15428 | purified HPGD, NADH fluorescence kinetic, PGE2 substrate | Potency, µM, without a hit: at the top dose activity change, negative = inhibition, most hits filed as inhibitors | 150,000 compounds, 4.3% hits | AID 894, 2007
Target sequence (P15428 whole entry, looked up): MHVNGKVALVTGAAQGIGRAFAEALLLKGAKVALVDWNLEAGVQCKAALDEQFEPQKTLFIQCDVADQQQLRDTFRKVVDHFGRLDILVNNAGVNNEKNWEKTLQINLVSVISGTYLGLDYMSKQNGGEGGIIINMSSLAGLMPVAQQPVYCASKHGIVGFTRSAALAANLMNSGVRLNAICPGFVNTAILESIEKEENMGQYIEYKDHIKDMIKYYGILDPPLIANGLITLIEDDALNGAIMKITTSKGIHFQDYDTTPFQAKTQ
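NADH formation kinetics: reaction with 30 uM PGE2 and 1 mM NAD+ (final), 20 nM enzyme, Tris-HCl pH 8 with Tween 20, after 15 min compound preincubation at room temperature. Fluorescence change, last versus first of five reads.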
* hit, by the source's call; ? = inconclusive; nt = no result shown; ! = not active in a repeat; [ ] = dose if it differs, or a comment. Hits are enriched below; roughly 9.9% of the tested compounds scored in any of these assays. Unless noted, calls follow the shape of the dose curve; as a rule, active = well fitted inhibition curve with a large enough effect (not every such curve was filed as active); inconclusive = small, poorly fitted or top-dose-only effect, or another doubt; inactive = no such curve, though single readings can be large or run the other way. Unless noted, % is scaled to controls: 0 for no effect and ±100 for the full control effect; potency is read from the fitted curve at half-maximal effect.

SMILES	Tau ThT inhib	ALDH1A1 block	Tau fluor counter	Tau FP inhib	KDM4E inh	HPGD inh
CC(=O)c1c(C)[nH]c(C(=O)Nc2ccc(C)c(S(=O)(=O)Nc3ccc(C)cc3C)c2)c1C	-12%	nt	22µM*[quencher]	?	-11%	nt
O=C(CSc1ncn[nH]1)Nc1ccc(Cl)c(Cl)c1	-6%	4µM*	-7%	-4%	0%	-3%
Cc1ccccc1-n1c(-c2ccncc2)n[nH]c1=S	-10%	16µM*	-9%	-5%	-1%	?
COc1cc(CC2COC(c3ccc(O)c(OC)c3)C2COC(C)=O)ccc1O (stereo unspecified)	-7%	nt	-14%	1%	-27%	nt
COc1cc(CC(=O)O)ccc1O	-3%	25µM*!	-5%	-1%	4%	7%
Cc1ccc(-c2onc(C)c2C)cc1S(=O)(=O)NCc1ccco1	7%	nt	-4%	3%	nt	nt
COc1ccc(N2CC(NC(=O)c3ccco3)CC2=O)cc1 (stereo unspecified)	-6%	nt	-7%	-8%	nt	nt
O=Cc1ccc(N2CCCCCC2)cc1	-15%	0.056µM*	-11%	-3%	-3%	-30%
CC(=O)N1CCN(c2ccc(NC(=O)/C=C/c3ccccc3)cc2)CC1	2.5µM*	-6%	-27%	9%	19%	nt
CCCCCn1c(=O)[nH]c2cc(C(=O)N3CCN(c4cccc(Cl)c4)CC3)ccc2c1=O	-10%	nt	-19%	1%	nt	nt
C=CCNc1oc(-c2cccs2)nc1S(=O)(=O)c1ccccc1	-6%	-4%	-16%	3%	-16%	nt
O=C(NC(=S)N1CCN(c2ccc([N+](=O)[O-])cc2)CC1)c1ccccc1F	?	25µM*	-2%	-2%	12%	-18%
O=C(NCC1CCCO1)C1CCN(C(=O)c2ccc(Cl)cc2)CC1 (stereo unspecified)	-1%	5%	0%	2%	-1%	0%
Oc1ccc(N=Nc2n[nH]c(-c3ccc(Cl)cc3)n2)cc1	1.8µM*	8%	?	4%	-15%	-2%
O=C1C2C3C=CC(C3)C2C(=O)N1/N=C/c1cn(Cc2ccc(F)cc2)c2ccccc12 (stereo unspecified)	-1%	25µM*	-20%	-12%	11%	-9%
COc1cccc(-c2[nH]nc3c2C(c2ccc(C)o2)C(C#N)=C(N)O3)c1 (stereo unspecified)	?	2%	?	?	-25%	?
CCCOC(=S)NC(=O)c1sc2ccccc2c1Cl	?	5.6µM*	-17%	3%	-7%	20µM*
CCOC(=O)C1=C(C)N2C(=C(C#N)[C@@H]1c1ccc(C(=O)OC)cc1)SC[C@@]2(O)C(C)(C)C	-16%	?	-24%	14%	20µM*	-22%
O=C(NNC(=O)c1sc2cccc(Cl)c2c1Cl)Nc1ccccc1	-9%	?	-13%	?	7%	-8%
O=C1CCCCC2CCCCN12 (stereo unspecified)	-9%[126 µM]	-8%[120 µM]	-8%[126 µM]	0%[126 µM]	nt	-11%
Cc1c(C(=O)N2CCN(c3ccccn3)CC2)oc2ccccc12	2%	14µM*	-1%	0%	0%	-21%
COc1cc(-c2nc3cnccn3c2Nc2ccc(C)cc2)ccc1O	-23%	?	?	12%	?	?
COc1ccc(-n2c(C)cc(C(=O)CN3C(=O)c4ccccc4C3=O)c2C)cc1	-8%	?	-22%	?	2%	-11%
Cc1cc(C)cc(N(CC(=O)NC(C)(C)C)C(=O)CNC(=O)c2cccs2)c1	7%	6%	9%	6%	4%	nt
O=C(O)CC12CC3CC(C1)CC(n1ncc(NCc4ccco4)c(Cl)c1=O)(C3)C2	-7%	nt	2%	-4%	-19%	nt
SMILES	Tau ThT inhib	ALDH1A1 block	Tau fluor counter	Tau FP inhib	KDM4E inh	HPGD inh
CC(C)(C)C(=O)Nc1cccc(C(=O)OCc2cc(=O)n3nc(C4CC4)sc3n2)c1	-12%	nt	-4%	2%	nt	nt
Cc1ccc(NC(=O)CCC(=O)N/N=C/C=C/c2ccccc2)cc1	-6%	1%	-8%	-9%	9%	-16%
Oc1ccc(-c2nc3cnccn3c2Nc2ccc3c(c2)OCCO3)cc1	3%	40µM*	6%	2%	0%	11µM*
COc1ccc(N2CCN(C(=O)c3ccc4nc(N5CCCCC5)sc4c3)CC2)cc1	-14%	?	-6%	5%	-20%	-24%
CN(C(=O)Cn1nnc(-c2cccnc2)n1)C1CCCCC1	-11%	nt	-10%	-5%	-2%	nt
O=C(NCCCN1CCOCC1)C(=O)N/N=C/c1ccccc1Cl	-4%	nt	0%	8%	1%	nt
Cc1oc2ncnc(N3CCCCC3)c2c1C(=O)NCC1CCN(Cc2ccccc2F)CC1	2%	nt	1%	-3%	nt	nt
S=C(Nc1ccc2nsnc2c1)N1CCCCC1	?	?	-15%	?	11µM*	-10%
COC(=O)c1sccc1NC(=O)CSc1cc(Cl)ccc1Cl	-4%	?	-12%	2%	0%	-22%
CCn1nc(C)c(CCN(C)C(=O)Nc2cc(OC)c(OC)c(OC)c2)c1C	0%	nt	0%	10%	nt	nt
Cn1c(SCC(=O)Nc2ccccc2)nnc1-c1ccc2nonc2c1	-5%	nt	-3%	-8%	-10%	nt
NS(=O)(=O)c1ccc2c(c1)C1C=CCC1C(C1CC=CCC1)N2 (stereo unspecified)	35µM*	?	28µM*[quencher]	?	?	-17%
O=[N+]([O-])c1cc2oc3c(c2c(C=NCc2ccccc2)c1O)CCCC3	5µM*	?	-11%	?	-9%	-15%
CC(=O)N1CCc2ccc(C(=O)CN3CCN(c4cccc(C)c4C)CC3)cc21	?	8.9µM*	-1%	3%	-5%	-24%
Nc1ncnc(Oc2cccc3cccnc23)c1[N+](=O)[O-]	?	3%	-10%	-5%	-17%	nt
COc1ccc(NC(=O)CCC2CCCCC2)cc1S(=O)(=O)N1CCCCC1	8%	?	9%	9%	-4%	nt

High-throughput results (PubChem)
